Laboratory results reported in PubChem BioAssay.
Calls of active or inactive are those of the source.

Tests used:
[1] = test system: Plasmodium falciparum Sir2 (PF13_0152, Sir2A); assay: pfSir2 binders on small-molecule microarrays, primary screen, biochemical, small-molecule microarray, 635 nm fluorescence (AID 1098); conditions: small-molecule microarray binding, fluorescence 635 nm; higher = more signal;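 further: score merges spot fluorescence intensity with its signal-to-noise ratio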
[2] = small-molecule microarray binders of probe aDKK1, primary screen, biochemical, biotinylated probe, 635/667 nm fluorescence (AID 1099); conditions: higher = more signal;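 further: score merges 667nm spot fluorescence with signal to noise across triplicate slides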
[3] = small-molecule microarray binders of probe aCHRDL2, primary screen, biochemical, biotinylated probe, 635/667 nm fluorescence (AID 1100); conditions: higher = more signal
[4] = splicing luciferase reporter signal modulators, primary screen, spliceosome inhibition project, cell-based, HEK293, splice +/- reporter (AID 1101); conditions: luminescence, 24 h, higher = more signal, called active from +8 up or from −8 down;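 further: HEK293 cells carrying a splicing-competent luciferase reporter gene; test concentration not given here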
[5] = target: Fibroblast growth factor 10 (Homo sapiens) (UniProt O15520); assay: FGF10 binders on small-molecule microarrays, primary screen, biochemical, small-molecule microarray, 635 nm fluorescence (AID 1102); conditions: FGF10 binding, fluorescence 635 nm, higher = more signal
[6] = test system: glycogen synthase kinase-3 (GSK3A per assay name; protocol says GSK3B); assay: GSK3 binders on small-molecule microarrays, primary screen, biochemical, small-molecule microarray, 635 nm fluorescence, GSK3A (AID 1103); conditions: small-molecule microarray binding, fluorescence 635 nm; higher = more signal; further: the record names both GSK3A and GSK3B
[7] = target: Epidermal growth factor receptor (Homo sapiens) (UniProt P00533); assay: EGFR binders on small-molecule microarrays, primary screen, biochemical, small-molecule microarray, 635 nm fluorescence (AID 1104); conditions: EGFR binding, higher = more signal;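 further: score merges 667 nm emission intensity with spot signal to noise over triplicate slides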
[8] = target: Follistatin-related protein 3 (Homo sapiens) (UniProt O95633); assay: FSTL3 binders on small-molecule microarrays, primary screen, biochemical, small-molecule microarray, 635 nm fluorescence (AID 1105); conditions: FSTL3 binding, higher = more signal;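 further: score merges emission near 667 nm and signal to noise per printed spot across three slides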
[9] = target: Dickkopf-related protein 1 (Homo sapiens) (UniProt O94907); assay: DKK1 binders on small-molecule microarrays, primary screen, biochemical, small-molecule microarray, 635 nm fluorescence scan (AID 1106); conditions: DKK1 binding, higher = more signal;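 further: score merges emission near 667 nm with signal to noise over three replicate slides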
[10] = test system: Inhibin beta A chain (activin A); assay: INHBA (activin A) binders on microarrays, primary screen, biochemical, small-molecule microarray, 635 nm fluorescence scan (AID 1107); conditions: small-molecule microarray binding, higher = more signal;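 further: mouse activin A protein probed at 4.33 µg/mL on printed slides; score merges bound-protein fluorescence near 667 nm with spot signal-to-noise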
[11] = test system: Human papillomavirus type 1a protein E7 (residues 44-93); assay: HPV1a E7 fragment binders on microarrays, primary screen, biochemical, small-molecule microarray, residues 44-93, 635 nm fluorescence (AID 1108); conditions: small-molecule microarray binding, fluorescence 635 nm; higher = more signal;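 further: E7 fragment applied at 1 µg/mL in TBST for 1 h at 4 C; score combines spot fluorescence with its signal to noise ratio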
[12] = modulators of HCV replicon luciferase signal, primary screen, HCV replication inhibitor project, Huh7 cells, luciferase reporter (AID 1109); conditions: 48 h, higher = more signal;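 further: huh7 hepatoma cells harbouring a luciferase neomycin HCV replicon reporter; luciferase luminescence as measure of HCV replicon replication; test concentration not given here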
[13] = target: Left-right determination factor 2 (Homo sapiens) (UniProt O00292); assay: LEFTY2 binders on small-molecule microarrays, primary screen, biochemical, small-molecule microarray, 635 nm fluorescence scan (AID 1110); conditions: LEFTY2 binding, higher = more signal
[14] = target: Calmodulin-1 (Homo sapiens) (UniProt P0DP23); assay: CALM1 binders on microarrays, EGTA buffer, profiling panel, biochemical, small-molecule microarray, Cy5-labelled CALM1 (AID 1111); conditions: Cy5-CALM1 binding fluorescence, higher = more signal;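 further: labelled calmodulin applied in Tris saline Tween buffer holding calcium plus EGTA and DTT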
[15] = target: Calmodulin-1 (Homo sapiens) (UniProt P0DP23); assay: calcium-bound CALM1 binders on microarrays, profiling panel, artefact control for SMM control-protein annotation, biochemical, small-molecule microarray, Cy5-labelled CALM1, plus calcium (AID 1112); conditions: Cy5-CALM1 binding fluorescence, higher = more signal;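 further: score merges spot fluorescence with signal to noise from triplicate slides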
[16] = small-molecule microarray binders of probe aWnt5a, primary screen, biochemical, biotinylated probe, 635/667 nm fluorescence (AID 1113); conditions: higher = more signal;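 further: score merges 667 nm fluorescence intensity with signal-to-noise per printed feature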
[17] = small-molecule microarray binders of probe aShh, primary screen, biochemical, biotinylated probe, 635/667 nm fluorescence (AID 1114); conditions: higher = more signal;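 further: probe is biotin-labelled aShh protein from a stem cell growth factor screen; measures binding of labelled protein to compounds printed on the slide; score merges feature fluorescence at 667 nm with signal-to-noise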
[18] = small-molecule microarray binders of probe aNog, primary screen, biochemical, biotinylated probe, 635/667 nm fluorescence (AID 1115); conditions: higher = more signal;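 further: probe is biotinylated aNog protein used at 0.15 µg/mL for 1 h at 4 C; z-score combines 667 nm fluorescence of each spot with its signal to noise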
[19] = target: Torsin-1A-interacting protein 1 (Homo sapiens) (UniProt Q5JTV8); assay: LAP1 binders from COS7 cell lysate, primary screen, small-molecule microarray, 635/667 nm fluorescence (AID 1116); conditions: COS7-hLAP1 lysate binding, 635 nm fluorescence, higher = more signal
[20] = target: Alpha-bungarotoxin (Bungarus multicinctus) (UniProt P60615); assay: alpha-bungarotoxin binders on microarray, profiling panel, artefact control for SMM control protein annotation, biochemical, small-molecule microarray, Alexa647 label, 635/667 nm fluorescence (AID 1117); conditions: alpha-BTX-A647 binding fluorescence, higher = more signal
Alpha-bungarotoxin (Bungarus multicinctus), sequence (P60615 whole entry, looked up): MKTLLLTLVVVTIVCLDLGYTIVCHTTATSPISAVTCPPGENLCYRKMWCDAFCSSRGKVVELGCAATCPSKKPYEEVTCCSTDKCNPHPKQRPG

Dickkopf-related protein 1 (Homo sapiens), sequence (O94907 whole entry, looked up): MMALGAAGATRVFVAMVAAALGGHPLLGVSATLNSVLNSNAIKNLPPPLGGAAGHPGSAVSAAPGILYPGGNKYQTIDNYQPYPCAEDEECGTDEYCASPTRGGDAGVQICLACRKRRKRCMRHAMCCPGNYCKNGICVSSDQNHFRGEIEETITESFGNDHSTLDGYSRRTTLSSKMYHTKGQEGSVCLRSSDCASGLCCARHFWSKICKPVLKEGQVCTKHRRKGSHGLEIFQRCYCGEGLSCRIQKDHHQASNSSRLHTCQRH
Follistatin-related protein 3 (Homo sapiens), sequence (O95633 whole entry, looked up): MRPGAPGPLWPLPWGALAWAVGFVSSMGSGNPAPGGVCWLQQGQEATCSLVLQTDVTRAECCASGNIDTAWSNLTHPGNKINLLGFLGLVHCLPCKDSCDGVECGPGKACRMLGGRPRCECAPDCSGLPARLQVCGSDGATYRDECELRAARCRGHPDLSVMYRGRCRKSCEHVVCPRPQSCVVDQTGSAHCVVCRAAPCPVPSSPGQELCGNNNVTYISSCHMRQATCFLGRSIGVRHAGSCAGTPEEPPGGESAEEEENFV
Left-right determination factor 2 (Homo sapiens), sequence (O00292 whole entry, looked up): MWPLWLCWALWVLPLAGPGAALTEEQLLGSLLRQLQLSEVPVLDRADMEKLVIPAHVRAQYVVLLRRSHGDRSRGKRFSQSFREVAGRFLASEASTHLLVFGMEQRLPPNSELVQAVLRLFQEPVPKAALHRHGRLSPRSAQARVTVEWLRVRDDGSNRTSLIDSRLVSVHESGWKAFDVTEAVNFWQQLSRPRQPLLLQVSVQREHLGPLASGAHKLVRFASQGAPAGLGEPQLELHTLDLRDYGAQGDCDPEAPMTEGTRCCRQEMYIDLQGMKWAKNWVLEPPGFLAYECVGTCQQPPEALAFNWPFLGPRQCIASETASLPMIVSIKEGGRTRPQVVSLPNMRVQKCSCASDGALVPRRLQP
Fibroblast growth factor 10 (Homo sapiens), sequence (O15520 whole entry, looked up): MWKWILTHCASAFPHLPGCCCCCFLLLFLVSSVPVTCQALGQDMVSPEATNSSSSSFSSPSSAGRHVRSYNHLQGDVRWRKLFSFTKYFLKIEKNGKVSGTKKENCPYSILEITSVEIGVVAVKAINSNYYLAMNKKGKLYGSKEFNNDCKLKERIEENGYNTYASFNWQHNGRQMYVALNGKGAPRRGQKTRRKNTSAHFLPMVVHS
Epidermal growth factor receptor (Homo sapiens), sequence (P00533 whole entry, looked up): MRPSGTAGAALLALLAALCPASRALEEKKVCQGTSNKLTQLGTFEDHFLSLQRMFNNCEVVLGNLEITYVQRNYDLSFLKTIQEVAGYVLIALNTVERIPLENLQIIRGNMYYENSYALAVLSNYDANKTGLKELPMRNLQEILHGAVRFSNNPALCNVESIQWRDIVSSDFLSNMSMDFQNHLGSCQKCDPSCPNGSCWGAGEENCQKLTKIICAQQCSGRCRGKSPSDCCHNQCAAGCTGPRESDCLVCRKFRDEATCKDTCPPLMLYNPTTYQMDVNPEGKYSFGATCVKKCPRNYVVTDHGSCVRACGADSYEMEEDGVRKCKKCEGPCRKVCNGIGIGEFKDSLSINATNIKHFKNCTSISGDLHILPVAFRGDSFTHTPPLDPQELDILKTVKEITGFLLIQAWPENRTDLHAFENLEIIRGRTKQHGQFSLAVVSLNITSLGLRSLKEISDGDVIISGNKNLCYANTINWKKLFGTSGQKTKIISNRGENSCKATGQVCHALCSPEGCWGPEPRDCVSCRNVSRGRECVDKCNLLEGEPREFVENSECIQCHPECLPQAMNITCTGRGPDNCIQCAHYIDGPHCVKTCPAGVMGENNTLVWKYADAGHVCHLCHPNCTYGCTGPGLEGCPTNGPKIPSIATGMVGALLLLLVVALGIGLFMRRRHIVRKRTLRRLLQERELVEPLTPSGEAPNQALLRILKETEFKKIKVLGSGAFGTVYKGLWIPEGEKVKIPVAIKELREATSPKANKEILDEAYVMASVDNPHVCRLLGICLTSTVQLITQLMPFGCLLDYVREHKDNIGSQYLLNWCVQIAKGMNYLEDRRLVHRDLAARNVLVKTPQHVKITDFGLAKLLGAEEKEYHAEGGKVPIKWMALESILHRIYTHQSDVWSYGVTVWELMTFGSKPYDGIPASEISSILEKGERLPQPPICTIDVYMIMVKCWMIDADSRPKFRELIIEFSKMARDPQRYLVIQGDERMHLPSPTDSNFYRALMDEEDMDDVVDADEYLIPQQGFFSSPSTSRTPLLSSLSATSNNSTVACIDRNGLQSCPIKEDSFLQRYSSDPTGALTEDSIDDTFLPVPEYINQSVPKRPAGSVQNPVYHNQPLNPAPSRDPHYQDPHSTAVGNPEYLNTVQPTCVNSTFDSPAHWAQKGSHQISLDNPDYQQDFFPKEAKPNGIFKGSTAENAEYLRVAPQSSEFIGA
Torsin-1A-interacting protein 1 (Homo sapiens), sequence (Q5JTV8 whole entry, looked up): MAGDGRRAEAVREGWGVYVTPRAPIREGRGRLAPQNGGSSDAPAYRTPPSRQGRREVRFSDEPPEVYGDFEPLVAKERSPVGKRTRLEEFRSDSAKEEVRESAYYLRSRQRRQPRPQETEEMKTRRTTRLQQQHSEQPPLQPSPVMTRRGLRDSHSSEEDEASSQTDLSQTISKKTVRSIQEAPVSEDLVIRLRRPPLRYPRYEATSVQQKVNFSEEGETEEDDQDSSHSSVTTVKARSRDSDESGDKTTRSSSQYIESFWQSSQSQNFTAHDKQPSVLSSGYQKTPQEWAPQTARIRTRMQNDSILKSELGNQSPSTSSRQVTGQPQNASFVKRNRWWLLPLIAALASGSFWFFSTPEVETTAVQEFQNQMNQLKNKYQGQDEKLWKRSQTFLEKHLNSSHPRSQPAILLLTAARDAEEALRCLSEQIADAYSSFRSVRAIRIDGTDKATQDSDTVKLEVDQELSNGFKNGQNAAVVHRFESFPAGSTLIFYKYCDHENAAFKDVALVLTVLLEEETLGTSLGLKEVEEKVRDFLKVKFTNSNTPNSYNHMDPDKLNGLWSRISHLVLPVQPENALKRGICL

Row | Compound | composite z-score [1] | composite z-score [2] | composite z-score [3] | z-score [4] | composite z-score [5] | composite z-score [6] | composite z-score [7] | composite z-score [8] | composite z-score [9] | composite z-score [10] | composite z-score [11] | z-score [12] | composite z-score [13] | composite z-score [14] | composite z-score [15] | composite z-score [16] | composite z-score [17] | composite z-score [18] | composite z-score [19] | composite z-score [20]
1 | COCC(=C=CC[C@@H](O)c1ccc(OCCO)cc1)C[C@@H](O)c1ccccn1 | 0.0525 | -0.201 | -0.288 | 0.0733 (inactive) | 0.377 | 0.0621 | 0.0724 | 0.439 | 0.0579 | 1.18 | 0.518 | -1.24 | 0.33 | -0.336 | -0.125 | 0.0173 | 0.227 | -0.0184 | 0.407 | 0.338
2 | CC(C)Cc1ccc(CN2CC[C@@H](N)C2)cc1 | 0.472 | -0.459 | -0.275 | -1.75 (inactive) | -1.16 | -0.727 | -1.06 | -0.431 | -0.444 | 0.419 | -2.06 | -4.41 | -0.669 | -0.387 | 0.36 | -0.274 | -0.147 | 0.023 | -1.24 | -0.118
3 | CC[C@@H]1C=C(C(=O)O)[C@H](c2ccc(C)cc2)N1S(=O)(=O)c1ccc(C)cc1 | 0.66 | 0.0882 | 0.335 | 0.243 (inactive) | 0.227 | 0.745 | -0.0708 | 0.534 | -0.357 | 0.236 | 0.878 | -0.315 | -0.925 | 0.846 | 0.515 | -0.096 | 0.0048 | -0.126 | 0.24 | 0.671
4 | O=C1C[C@@](C(=O)NCc2ccccc2)(c2ccc([N+](=O)[O-])cc2)[C@@H](c2ccc(CO)cc2)N1CC12CC3CC(CC(C3)C1)C2 | 1.62 | -0.387 | -0.371 | -0.859 (inactive) | 1.06 | 1.13 | 0.385 | 0.837 | 0.0703 | 0.0162 | 1.37 | -2.95 | 0.31 | 0.35 | 0.159 | -0.101 | -0.512 | -0.374 | 0.538 | 0.766
5 | C=CC[C@]1(C(=O)N2CCOCC2)N=C(c2ccc(OCCCO)cc2)O[C@H]1c1ccccc1N=[N+]=[N-] | 0.945 | 0.779 | 1.17 | -1.23 (inactive) | 0.95 | 1.29 | 0.23 | 0.673 | -0.201 | 1.09 | 1.47 | -1.43 | 0.258 | 1.47 | 0.667 | 0.0839 | 0.308 | 1.76 | 1.9 | 0.92
6 | COCCCNC(=O)[C@@H]1c2ccccc2C(=O)N(Cc2ccccc2OC)[C@H]1c1ccc(CO)cc1 | 0.342 | -0.257 | 0.287 | -1.06 (inactive) | 0.621 | -0.177 | 0.238 | 0.403 | 0.56 | 0.344 | 0.889 | -1.96 | -0.0144 | 0.349 | 0.392 | 0.0279 | -0.0035 | -0.136 | 1.62 | 0.117
